Test systems include NCI-H23 lung; NCI-H226 lung; NCI-H322M lung; HOP-62 NSCLC; NCI-H460 lung; HOP-92 NSCLC; NCI-H522 lung; A549/ATCC NSCLC; 786-0 renal; COLO 205 colon.
What all share (assay): NCI-60 one-dose screen, 48 h (100 = growth as untreated, 0 = no growth, -100 = all killed)
Common to all, as to details: 10 µM unless noted

The panel holds about 83,000 compounds, 20% with a hit somewhere; the sample as a whole holds those more often.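 Each cell line was grown in a 96-well plate and treated with one concentration of compound for 48 hours. Values below 10 were considered active.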 Unmarked numbers belong to inactive results. The source made the active and inactive calls.

With `COc1ccc2nc3cc(Cl)ccc3c(Nc3ccc(O)cc3)c2c1`, the growth with NCI-H23 lung is 72.8%; with NCI-H226 lung it was 74.4%; in the assay on NCI-H322M lung, 90.5%; in the assay on HOP-62 NSCLC, 68.8%; with NCI-H460 lung it was 23.1%; in the assay on HOP-92 NSCLC, 78.9%. The growth with NCI-H522 lung is 72.5%; with A549/ATCC NSCLC it was 46.6%; with 786-0 renal, 84%; in the assay with COLO 205 colon, 76.8%.
`COc1ccc(-c2ccc(NNC(=O)c3ccc(F)cc3)nn2)cc1OC`: the growth was 83.7% with NCI-H23 lung; 70% with NCI-H226 lung; 72.2% in the assay on NCI-H322M lung; 57.6% with HOP-62 NSCLC; 93.2% in the assay with NCI-H460 lung; 8.49% (active) with HOP-92 NSCLC. The growth is 72.8% in the assay on NCI-H522 lung, 72.4% with A549/ATCC NSCLC, 63.4% in the assay on 786-0 renal and 75.6% in the assay on COLO 205 colon.
On to `O=C(NCCCCCCCNC(=O)OCc1ccc2c(Cl)cc(Cl)c(O)c2n1)OCc1ccc2c(Cl)cc(Cl)c(O)c2n1`, for which the growth in the assay with NCI-H23 lung was -52.3% (active); with NCI-H226 lung, -50.3% (active); in the assay with NCI-H322M lung it was 31%; in the assay on HOP-62 NSCLC, -56.8% (active); in the assay with NCI-H460 lung, -31.3% (active); with HOP-92 NSCLC it was -75% (active). Further, the growth is -55.6% (active) in the assay with NCI-H522 lung, -68.7% (active) with A549/ATCC NSCLC, -62.7% (active) in the assay with 786-0 renal and -75.9% (active) with COLO 205 colon.
Take `NC1=NC(=O)NC1(c1ccccc1)c1ccccc1`: the growth in the assay on NCI-H23 lung was 91.9%; with NCI-H226 lung, 99%; with NCI-H322M lung it was 99.2%; in the assay on HOP-62 NSCLC, 95.6%; with NCI-H460 lung it was 108%; with HOP-92 NSCLC, 85.3%. For the same molecule, the growth with NCI-H522 lung was 95.1%; in the assay with A549/ATCC NSCLC it was 93.3%; in the assay on 786-0 renal, 135%; in the assay on COLO 205 colon, 103%.
With `COc1ccc(/C=C(/C(=O)c2ccc(Cl)cc2)C(=O)C(F)(F)F)cc1`, the growth in the assay with NCI-H23 lung is 91.4%; with NCI-H226 lung, 99.9%; with NCI-H322M lung it was 77.7%; with HOP-62 NSCLC it was 91.9%; in the assay on NCI-H460 lung, 109%; with HOP-92 NSCLC, 101%. Besides, the growth was 74.8% in the assay on NCI-H522 lung, 92% with A549/ATCC NSCLC, 99.1% with 786-0 renal and 110% in the assay on COLO 205 colon.
Regarding `O=[N+]([O-])c1cc(CCl)ccc1OCCBr`, the growth with NCI-H23 lung was 102%; in the assay on NCI-H226 lung it was 94.8%; in the assay with NCI-H322M lung, 104%; with HOP-62 NSCLC, 105%; in the assay with NCI-H460 lung, 101%; in the assay on HOP-92 NSCLC, 98.6%. The growth in the assay with NCI-H522 lung is 96.1%; in the assay on A549/ATCC NSCLC it was 104%; in the assay with 786-0 renal, 103%; in the assay with COLO 205 colon, 107%.
Regarding `COc1ccc(C2=C(c3cn(C)c4ccccc34)C(=O)OC2)cc1OC`, the growth with NCI-H23 lung was 54.6%; in the assay on NCI-H226 lung, 70.3%; with NCI-H322M lung, 65.5%; in the assay with HOP-62 NSCLC, 31.5%; in the assay on NCI-H460 lung, 29.6%; with HOP-92 NSCLC it was 16.4%. Moreover, the growth in the assay on NCI-H522 lung was 13.3%; in the assay with A549/ATCC NSCLC, 42.3%; in the assay with 786-0 renal, 41.2%; in the assay with COLO 205 colon it was 12.6%.
`CC(C)(C)c1cc(C(=O)Nc2ccc(C(=O)NCCN)cc2)cc(C(C)(C)C)c1`: the growth with NCI-H23 lung was 85%; in the assay on NCI-H226 lung it was 84.2%; with NCI-H322M lung, 58.3%; with HOP-62 NSCLC, 67%; in the assay on NCI-H460 lung, 3.53% (active); with HOP-92 NSCLC, 26.1%. The growth in the assay on NCI-H522 lung was 40.3%; in the assay on A549/ATCC NSCLC it was 39.3%; in the assay with 786-0 renal it was 32.2%; in the assay on COLO 205 colon it was -77.7% (active).
Regarding `C=C(C)[C@@H]1CC[C@]2(C(=O)NCCNCCNCCN)CC[C@]3(C)[C@H](CC[C@@H]4[C@@]5(C)CCC(=O)C(C)(C)[C@@H]5CC[C@]43C)[C@@H]12`, the growth is -35.2% [100 µM] (active) in the assay on NCI-H23 lung; 74.3% [100 µM] in the assay with NCI-H226 lung; -81.1% [100 µM] (active) in the assay with NCI-H322M lung; 43.1% [100 µM] in the assay with HOP-62 NSCLC; -90.9% [100 µM] (active) with NCI-H460 lung; -65.2% [100 µM] (active) in the assay on HOP-92 NSCLC. The growth was -69.7% [100 µM] (active) with NCI-H522 lung, -76.5% [100 µM] (active) with A549/ATCC NSCLC, -84.5% [100 µM] (active) in the assay on 786-0 renal and -47.5% [100 µM] (active) with COLO 205 colon.
As to `Cn1cc(-c2noc(-c3cn(C)c4ncc(F)cc34)n2)c2cc(Cl)ccc21`, the growth with NCI-H23 lung was 81.3%; in the assay on NCI-H226 lung it was 95.7%; in the assay with NCI-H322M lung it was 50.3%; with HOP-62 NSCLC it was 68.4%; with NCI-H460 lung, 2.39% (active); in the assay with HOP-92 NSCLC, 64.3%. Moreover, the growth is 74.2% with NCI-H522 lung, 33.9% with A549/ATCC NSCLC, 9.09% (active) with 786-0 renal and 55.5% with COLO 205 colon.
Turning to `COc1ccc(-c2cc(-c3ccc(Cl)cc3)nc(NCCCCNc3ccnc4cc(Cl)ccc34)n2)cc1`, the growth with NCI-H23 lung was 86.4%; in the assay on NCI-H226 lung, 75%; in the assay with NCI-H322M lung, 94.4%; in the assay on HOP-62 NSCLC, 78.1%; with NCI-H460 lung, 89.7%; in the assay on HOP-92 NSCLC, 46.2%. In addition, the growth in the assay with NCI-H522 lung was 80%; in the assay on A549/ATCC NSCLC, 91.8%; in the assay on 786-0 renal, 73.5%; in the assay with COLO 205 colon it was 30.4%.
Take `Ic1ccc2[nH]cc(SSc3c[nH]c4ccc(I)cc34)c2c1`: the growth is 17.9% with NCI-H23 lung; 24.9% in the assay on NCI-H226 lung; 57.8% with NCI-H322M lung; 30.4% with HOP-62 NSCLC; -11.5% (active) with NCI-H460 lung; -6.72% (active) in the assay with HOP-92 NSCLC. The growth in the assay with NCI-H522 lung was -48% (active); with A549/ATCC NSCLC it was 21.8%; with 786-0 renal, 41.6%; in the assay with COLO 205 colon it was -37.1% (active).
With `CCN(CC)c1ccc(/C=C/C=C2\NC(=O)NC2=O)cc1`, the growth in the assay with NCI-H23 lung was 49.8%; in the assay on NCI-H226 lung, 69%; with NCI-H322M lung it was 63.3%; in the assay on HOP-62 NSCLC it was 45.3%; in the assay on NCI-H460 lung, 19.7%; with HOP-92 NSCLC, 31.1%. For the same molecule, the growth with NCI-H522 lung was -36% (active); in the assay on A549/ATCC NSCLC it was 37.2%; with 786-0 renal, 9.14% (active); in the assay with COLO 205 colon, 33.7%.

For the origin of these results see PubChem BioAssay (NCI).
